# Experimental data published in PubChem BioAssay.
# Calls of active or inactive are those of the source. Unless noted, the rule behind the calls is not given here.
# Tests used:
# [1] = HepG2 liver cancer cell viability effects, profiling panel, resazurin fluorescence, 24 h, PK04 Diversity Set (AID 1172); settings: higher = more signal; note: test concentration not given here
# [2] = basal S. cerevisiae growth modulation, no modifier, primary screen, OD600, strain BY4716, 24 h, basal condition (AID 1173); settings: OD600, 24 h, higher = more signal, called active from +8 up or from −8 down
# [3] = MM1S myeloma cell viability, profiling panel, resazurin fluorescence, basal, 24 h, PK04 Diversity Set (AID 1174); settings: higher = more signal, called active from +8 up or from −8 down;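 note: MM1S multiple myeloma cell line; test concentration not given here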
# [4] = biological target: Dihydroorotate dehydrogenase (quinone), mitochondrial (Plasmodium falciparum (isolate 3D7)) (UniProt Q08210); assay: PfDHODH enzyme inhibitors, primary screen, biochemical, C-terminal His tag, absorbance 600 nm (AID 1175); settings: DCIP absorbance 600 nm, higher = more signal, called active from +8 up or from −8 down;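 note: recombinant parasite enzyme with a five histidine tag at its C terminus; test concentration not given here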
# [5] = P. aeruginosa biofilm formation inhibitors, primary screen, strain PAO1, LB-PBS medium, absorbance 600 nm (AID 1176); note: test concentration not given here; settings: P. aeruginosa PAO1 growth/biofilm, A600, 12 h; higher = more signal
# [6] = S. cerevisiae RM11-1a growth modifiers, primary screen, strain RM11-1a, OD600, basal, 24 h (AID 1177); settings: OD600, 24 h, higher = more signal, called active from +8 up or from −8 down;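 note: cultures grown under basal conditions with no added stressor; test concentration not given here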
# [7] = E. coli acrAB mutant growth effects, primary screen, E. coli filamentation inducers, strain DRC39, OD650, 24 h (AID 1178); settings: higher = more signal, called active from +8 up or from −8 down;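 note: growth measured as culture turbidity by optical density at 650 nm; test concentration not given here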
# [8] = E. coli acrAB mutant growth effects, primary screen, E. coli filamentation inducers, strain DRC39, OD650, 48 h (AID 1179);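 note: screen aims at cell division blockers that make cells filament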; settings: E. coli DRC39 delta-acrAB growth, higher = more signal, called active from +8 up or from −8 down
# [9] = RPMI8226 myeloma cell viability, profiling panel, resazurin fluorescence, basal, 24 h, PK04 Diversity Set (AID 1180); settings: higher = more signal;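 note: RPMI8826 multiple myeloma cell line at 5000 cells per well; test concentration not given here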
# [10] = biological target: E3 ubiquitin-protein ligase XIAP (Homo sapiens) (UniProt P98170); assay: XIAP binders, primary screen, biophysical, small-molecule microarray, fluorescence 635 nm (AID 1181); settings: small-molecule microarray binding, higher = more signal;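 note: score merges 667 nm emission and signal to noise over triplicate slides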
# E3 ubiquitin-protein ligase XIAP (Homo sapiens), sequence (P98170 whole entry, looked up): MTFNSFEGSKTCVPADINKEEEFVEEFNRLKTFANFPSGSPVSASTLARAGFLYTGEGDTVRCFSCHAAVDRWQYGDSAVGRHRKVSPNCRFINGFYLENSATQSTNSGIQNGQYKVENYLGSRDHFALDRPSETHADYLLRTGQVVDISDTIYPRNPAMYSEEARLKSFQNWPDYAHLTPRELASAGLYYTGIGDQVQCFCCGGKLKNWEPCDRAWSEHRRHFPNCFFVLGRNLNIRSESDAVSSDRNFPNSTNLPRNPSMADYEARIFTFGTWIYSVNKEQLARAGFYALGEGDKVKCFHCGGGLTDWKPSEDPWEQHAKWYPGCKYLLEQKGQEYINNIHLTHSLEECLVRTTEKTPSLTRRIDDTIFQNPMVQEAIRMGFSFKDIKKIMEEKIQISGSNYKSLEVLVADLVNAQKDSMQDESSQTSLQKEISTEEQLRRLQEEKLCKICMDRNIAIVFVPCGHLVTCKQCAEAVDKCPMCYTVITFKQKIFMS
# Dihydroorotate dehydrogenase (quinone), mitochondrial (Plasmodium falciparum (isolate 3D7)), sequence (Q08210 whole entry, looked up): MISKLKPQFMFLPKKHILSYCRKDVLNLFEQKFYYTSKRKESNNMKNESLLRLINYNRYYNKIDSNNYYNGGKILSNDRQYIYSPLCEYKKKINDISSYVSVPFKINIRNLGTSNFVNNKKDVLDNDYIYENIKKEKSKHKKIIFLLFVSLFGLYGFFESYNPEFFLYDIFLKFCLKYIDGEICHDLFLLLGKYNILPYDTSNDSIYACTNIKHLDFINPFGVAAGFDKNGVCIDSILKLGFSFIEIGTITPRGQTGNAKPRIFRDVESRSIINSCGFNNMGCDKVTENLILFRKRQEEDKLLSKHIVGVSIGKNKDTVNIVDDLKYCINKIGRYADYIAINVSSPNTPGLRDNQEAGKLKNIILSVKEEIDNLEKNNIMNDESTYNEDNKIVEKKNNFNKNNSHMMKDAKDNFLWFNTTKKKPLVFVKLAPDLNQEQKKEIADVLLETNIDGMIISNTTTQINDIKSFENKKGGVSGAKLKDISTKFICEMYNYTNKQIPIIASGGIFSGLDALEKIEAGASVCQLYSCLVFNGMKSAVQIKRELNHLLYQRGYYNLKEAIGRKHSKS
SMILES,z-score [1],z-score [2],z-score [3],composite z-score [4],z-score [5],z-score [6],z-score [7],z-score [8],z-score [9],composite z-score [10]
Cc1ccc(S[C@]2(C(=O)NCC(F)(F)F)CC(=O)N(Cc3cc(C(F)(F)F)cc(C(F)(F)F)c3)[C@@H]2c2ccc(CO)cc2)cc1,-0.686,0.438 (inactive),-0.266 (inactive),-13.9 (active),0.214 (inactive),-0.145 (inactive),-0.362 (inactive),-0.615 (inactive),-0.445,-0.241
CC1CC/C=C\[C@H]2OC34C=CCN(c5ccc(Cl)cc5)C(=O)[C@H]3N(C(C)CO)C(=O)[C@]4(C)C2C(=O)O1 (stereo not given in full),0.66,-0.876 (inactive),0.535 (inactive),0.291 (inactive),-0.428 (inactive),0.33 (inactive),1.31 (inactive),1.48 (inactive),0.555,0.3
C[N+](C)(C)CCCCCCNC(=O)[C@@H]1C[C@@H]2C(=O)N3CCC[C@H]3C(=O)N2[C@@H]1c1ccc(O)cc1,1.4,-0.827 (inactive),1.02 (inactive),-1.53 (inactive),-0.984 (inactive),-0.0176 (inactive),0.0464 (inactive),-0.207 (inactive),0.441,-0.169
COCCCNC(=O)[C@@]1(Sc2ccc(C)cc2)CC(=O)N(C2Cc3ccccc3C2)[C@@H]1c1ccc(CO)cc1,0.183,-0.153 (inactive),0.307 (inactive),-0.277 (inactive),0.779 (inactive),-1.35 (inactive),0.897 (inactive),0.568 (inactive),0.222,-0.0367
CCCCCC1=C2CNC(C)(C(=O)OC)C=C2C(C)C1=O (stereo not given),-0.901,2.3 (inactive),-1.59 (inactive),-0.455 (inactive),1.06 (inactive),1.18 (inactive),-0.814 (inactive),-0.193 (inactive),-1.66,0.152
C=CCNC(=O)[C@@H]1[C@H]2C(=O)O[C@H](c3ccccc3)[C@H](c3ccccc3)N2[C@H](c2ccc(OCCO)cc2)[C@@]12C(=O)N(C(=O)OCCOC)c1ccc(C#Cc3ccc(OC)cc3)cc12,-0.0068,1.21 (inactive),0.279 (inactive),-0.0464 (inactive),2.08 (inactive),2.57 (inactive),-0.709 (inactive),-0.73 (inactive),0.725,0.102
COC(=O)[C@@H]1N=C(c2ccc(OCCCO)cc2)O[C@@H]1c1ccccc1,1.64,-2.99 (inactive),1.09 (inactive),-0.103 (inactive),-0.484 (inactive),-0.763 (inactive),0.714 (inactive),0.129 (inactive),1.5,0.761
CCOC(=O)C1=CC[C@@H](c2ccccc2)N(S(=O)(=O)c2ccc(C)cc2)[C@H]1c1ccccc1,-0.356,1.92 (inactive),-0.564 (inactive),1.03 (inactive),0.85 (inactive),1.75 (inactive),-0.544 (inactive),-0.244 (inactive),-1.33,0.0512
CC(C)(C)OC(=O)COc1cccc(C(=O)CCN2CCOCC2)c1,0.454,-10.3 (active),-0.971 (inactive),-3.31 (inactive),-1.03 (inactive),-0.616 (inactive),0.215 (inactive),0.0359 (inactive),-3.51,-0.203
[N-]=[N+]=Nc1ccccc1[C@@H]1OC(c2ccc(OCCCO)cc2)=N[C@]1(Cc1ccccc1)C(=O)O,0.841,0.307 (inactive),0.492 (inactive),1.72 (inactive),-0.664 (inactive),2.5 (inactive),2.46 (inactive),0.921 (inactive),0.514,0.0269
[N-]=[N+]=Nc1ccccc1C[C@@]1(C(N)=O)N=C(c2ccc(OCCCO)cc2)O[C@@H]1c1ccccc1N=[N+]=[N-],0.212,-3.3 (inactive),-0.902 (inactive),-0.652 (inactive),0.0405 (inactive),-0.739 (inactive),0.891 (inactive),-0.174 (inactive),-0.76,-0.112
COC(=O)c1c(CC[C@@H](CO)NC(=O)N2CCC[C@H]2Cn2cc(C3(O)CCCCC3)nn2)oc(C(C)=O)c1C(=O)OC,-0.089,-0.212 (inactive),-0.66 (inactive),-0.0366 (inactive),-0.546 (inactive),-0.37 (inactive),0.294 (inactive),-0.0642 (inactive),-0.302,-0.0448
